# Results reported in PubChem BioAssay (EPA / NIEHS).
# Results filed as inconclusive are left out. Calls of active or inactive are those of the source. Rule for the calls: active = hit-call score of the fitted dose curve at least 0.9, where 1 is the maximum; inconclusive = response in the unintended direction; inactive = score below 0.9.
# Assays:
# [1] = molecular target: Bile acid receptor (Homo sapiens) (UniProt Q96RI1); assay: OT_FXR_FXRSRC1_0480: Odyssey Thera (OT) 8-hour HEK293T Protein-Complementation Assay for Farnesoid X receptor/SRC-1 Co-activator (AID 2283383)
# Chain of Bile acid receptor (Homo sapiens) (Q96RI1 whole entry, looked up, the tested form may be a part): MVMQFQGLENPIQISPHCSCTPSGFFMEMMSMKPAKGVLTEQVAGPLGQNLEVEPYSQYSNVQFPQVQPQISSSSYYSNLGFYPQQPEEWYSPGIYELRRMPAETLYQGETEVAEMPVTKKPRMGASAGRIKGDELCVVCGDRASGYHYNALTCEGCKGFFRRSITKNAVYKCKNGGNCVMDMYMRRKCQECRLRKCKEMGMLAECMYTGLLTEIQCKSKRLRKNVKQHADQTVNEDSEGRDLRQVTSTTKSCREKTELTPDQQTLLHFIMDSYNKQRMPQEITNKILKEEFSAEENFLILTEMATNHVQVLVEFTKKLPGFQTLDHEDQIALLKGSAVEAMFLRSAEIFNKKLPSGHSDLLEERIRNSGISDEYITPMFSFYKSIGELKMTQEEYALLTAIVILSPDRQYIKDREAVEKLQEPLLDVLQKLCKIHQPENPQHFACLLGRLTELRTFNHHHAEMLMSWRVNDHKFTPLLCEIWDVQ
# Method in brief: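 HEK293T protein-fragment complementation assay: FXR and SRC-1 coactivator are fused to reporter fragments, and their interaction restores a fluorescent reporter. Readout was taken 8 h after dosing, with gain of signal fit relative to DMSO.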
# [2] = molecular target: Retinoic acid receptor RXR-alpha (Homo sapiens) (UniProt P19793); assay: OT_NURR1_NURR1RXRa_0480: Odyssey Thera (OT) 8-hour HEK293T Protein Complementation Assay for Nurr1/retinoid X receptor (RXR) (AID 2283385)
# Chain of Retinoic acid receptor RXR-alpha (Homo sapiens) (P19793 whole entry, looked up, the tested form may be a part): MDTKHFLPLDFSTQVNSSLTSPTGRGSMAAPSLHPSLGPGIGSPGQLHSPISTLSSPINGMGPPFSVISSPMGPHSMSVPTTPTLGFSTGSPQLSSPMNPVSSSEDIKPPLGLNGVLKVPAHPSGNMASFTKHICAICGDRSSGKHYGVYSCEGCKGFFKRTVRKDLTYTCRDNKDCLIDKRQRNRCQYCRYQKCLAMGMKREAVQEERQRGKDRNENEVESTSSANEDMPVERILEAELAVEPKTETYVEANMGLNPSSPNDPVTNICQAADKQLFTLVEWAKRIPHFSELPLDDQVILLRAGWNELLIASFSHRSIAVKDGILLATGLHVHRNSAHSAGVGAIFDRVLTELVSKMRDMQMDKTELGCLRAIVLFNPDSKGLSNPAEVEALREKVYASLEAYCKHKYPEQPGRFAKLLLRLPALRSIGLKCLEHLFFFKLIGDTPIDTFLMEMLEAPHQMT
# Method in brief: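 HEK293T cells expressing Nurr1 and RXRα fused to reporter fragments (protein-fragment complementation); fluorescence measured 8 h after dosing. Gain of signal fitted relative to DMSO.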
# [3] = molecular target: Peroxisome proliferator-activated receptor gamma (Homo sapiens) (UniProt P37231); assay: OT_PPARg_PPARgSRC1_0480: Odyssey Thera (OT) 8-hour Protein-Complementation Assay for Peroxisome Proliferator-activated Receptor Gamma / SRC-1 Co-activator (AID 2283387);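 note: nuclear to cytoplasmic split Venus YFP fluorescence ratio reporting PPARg SRC-1 interaction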
# Chain of Peroxisome proliferator-activated receptor gamma (Homo sapiens) (P37231 whole entry, looked up, the tested form may be a part): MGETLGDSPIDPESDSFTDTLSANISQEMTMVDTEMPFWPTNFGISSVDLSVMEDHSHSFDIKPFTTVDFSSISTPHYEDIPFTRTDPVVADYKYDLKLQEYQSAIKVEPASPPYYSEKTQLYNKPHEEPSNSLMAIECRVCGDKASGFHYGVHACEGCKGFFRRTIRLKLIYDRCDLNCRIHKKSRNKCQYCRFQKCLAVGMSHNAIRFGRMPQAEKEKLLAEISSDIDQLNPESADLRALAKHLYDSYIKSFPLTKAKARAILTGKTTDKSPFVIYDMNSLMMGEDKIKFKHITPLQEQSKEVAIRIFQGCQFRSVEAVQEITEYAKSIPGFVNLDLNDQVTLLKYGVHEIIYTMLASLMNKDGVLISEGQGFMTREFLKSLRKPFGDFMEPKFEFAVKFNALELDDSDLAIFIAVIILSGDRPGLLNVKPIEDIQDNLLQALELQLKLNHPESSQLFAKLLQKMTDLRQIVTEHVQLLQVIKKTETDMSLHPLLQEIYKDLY
# Method in brief: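 Protein-fragment complementation of split Venus YFP reports PPARg/SRC-1 interaction in HEK293T (transfected 48 h before treatment), exposed 8 h. Readout: N/C fluorescence ratio at 488 nm from imaging, Draq5 for segmentation, positive fit relative to DMSO.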
# [4] = molecular target: Bile acid receptor (Homo sapiens) (UniProt Q96RI1); assay: OT_FXR_FXRSRC1_1440: Odyssey Thera (OT) 24-hour HEK293T Protein-Complementation Assay for Farnesoid X receptor/SRC-1 Co-activator (AID 2283384)
# Method in brief: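 HEK293T cells, 24 h after chemical dosing. FXR–SRC-1 coactivator interaction read as fluorescence from protein-fragment complementation of a split reporter. Gain of signal fitted against DMSO baseline.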
# [5] = molecular target: Estrogen receptor beta (Homo sapiens) (UniProt Q92731); assay: OT_ER_ERbERb_1440: Odyssey Thera (OT) 24-hour HEK293T Protein-Complementation Assay for Estrogen Receptor-beta/-beta Homodimer (AID 2283380);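 note: scored as signal increase over DMSO baseline for both agonists and antagonists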
# Chain of Estrogen receptor beta (Homo sapiens) (Q92731 whole entry, looked up, the tested form may be a part): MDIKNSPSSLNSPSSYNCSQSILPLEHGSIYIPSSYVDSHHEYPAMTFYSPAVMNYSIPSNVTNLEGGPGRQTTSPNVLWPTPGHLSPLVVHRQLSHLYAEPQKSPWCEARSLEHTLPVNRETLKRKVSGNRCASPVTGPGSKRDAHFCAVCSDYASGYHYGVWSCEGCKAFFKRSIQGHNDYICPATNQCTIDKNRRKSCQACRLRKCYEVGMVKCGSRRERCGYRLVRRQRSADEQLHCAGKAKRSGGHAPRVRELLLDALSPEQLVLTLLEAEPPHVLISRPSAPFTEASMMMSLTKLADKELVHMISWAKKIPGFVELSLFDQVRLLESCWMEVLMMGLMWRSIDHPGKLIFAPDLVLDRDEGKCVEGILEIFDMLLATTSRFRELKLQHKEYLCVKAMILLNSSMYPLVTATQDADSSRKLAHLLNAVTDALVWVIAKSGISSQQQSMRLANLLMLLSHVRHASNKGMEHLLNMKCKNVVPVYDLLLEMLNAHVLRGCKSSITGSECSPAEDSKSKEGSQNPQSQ
# Method in brief: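 HEK293T cells stably expressing ER beta LBD (aa 310-547) homodimer fragment-complementation reporter, dosed 24 h. Cells formaldehyde-fixed, Draq5-stained; gain in nuclear (agonist) or nuclear plus cytoplasmic (antagonist) fluorescence versus DMSO read by laser scanning cytometry.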
smiles,measurement,setting,value
O=C1OC(=O)c2c(Cl)c(Cl)c(Cl)c(Cl)c21,outcome,[1],inactive
same,outcome,[2],inactive
same,outcome,[3],inactive
CCNCCO,outcome,[4],inactive
same,outcome,[3],inactive
CC1CC(O)CC(C)(C)C1 (centres undefined),outcome,[5],inactive
same,outcome,[4],inactive
same,outcome,[3],inactive
COCCOCCOCCO,outcome,[2],inactive
CN1CCOCC1,outcome,[5],inactive
same,outcome,[2],inactive
same,outcome,[3],inactive
CCOc1ccccc1O,outcome,[5],inactive
same,outcome,[3],inactive
